Here are results for 40 sequences from the OligoGym collection.
Further: reference of the scale not given here.

In the first test the target is GNAQ. As to the kind of experiment: pooled miR-30 sensor sort-seq; sequence = guide strand. The conditions noted are these: shRNA.
The sequence ATAATTGATATTCTCGTCGTCT showed a sensor-assay potency score (higher = more potent) of 0.0326.

For the sequence TCGAACTCTAAGCACATCTTGT, the sensor-assay potency score (higher = more potent) was -0.759.

In the case of TACTCTTGCCACTCTCTCCTGT, the sensor-assay potency score (higher = more potent) came out at 0.305.

As to TCGTCTATCATAGCATTCCTGG, the sensor-assay potency score (higher = more potent) was -1.02.

Sequence TCTAAGCACATCTTGTTGCGTA returned a sensor-assay potency score (higher = more potent) of 0.35.

Turning to TTGAGTGTGTCCATGGCTCTGA, the sensor-assay potency score (higher = more potent) was 0.188.

In turn, TATCTTCATCAGAGTATCCTGA had a sensor-assay potency score (higher = more potent) of -0.164.

A further test addresses GNAT1. The description is as above. The conditions noted are these: shRNA.
With TTGAGTGTGGTCATGGCGCGTA, the sensor-assay potency score (higher = more potent) was -0.473.

For the sequence TAATCTTCATCTGCTTGACGAT, the sensor-assay potency score (higher = more potent) was -0.376.

TAGTCCGGGAAACAGATGCTGA had a sensor-assay potency score (higher = more potent) of -1.24.

The sequence TCCTTGATGATGATGTCGGTGA returned a sensor-assay potency score (higher = more potent) of -1.08.

Turning to TTTGACGTTCTGCGTGTCGGTG, the sensor-assay potency score (higher = more potent) is -0.514.

Sequence TAGATCTCCTTCACGTCGCGCC showed a sensor-assay potency score (higher = more potent) of -0.148.

TAGCGGTGGTTGCAGATGCTGT showed a sensor-assay potency score (higher = more potent) of -1.65.

In turn, TGCACCTTGATGTAGTTGCCGG yielded a sensor-assay potency score (higher = more potent) of -1.2.

TTCGTCGTCCTCCACTAGCACC came in with a sensor-assay potency score (higher = more potent) of -1.74.

The sequence TTGGGTCCATCGTAGTCCGGGA came in with a sensor-assay potency score (higher = more potent) of -0.616.

TTGACGTTCTGCGTGTCGGTGG returned a sensor-assay potency score (higher = more potent) of 0.245.

TTCTTTTCCAGCTCCCTGGAGT: the sensor-assay potency score (higher = more potent) was -0.257.

For another test, the target named is GNLY. Described as above. To be noted: shRNA.
As for TTGGACTATCGTCAGACAGGTC, the sensor-assay potency score (higher = more potent) is -0.895.

TTTTGGTCAACAGGTCACCCTG: the sensor-assay potency score (higher = more potent) was -1.53.

ACTATCGTCAGACAGGTCCTGT came in with a sensor-assay potency score (higher = more potent) of -0.334.

On to TTTCTCCTCATCACGCAGGTGG, for which the sensor-assay potency score (higher = more potent) was -0.588.

Sequence TTGGTCAACAGGTCACCCTGGG registered a sensor-assay potency score (higher = more potent) of -0.135.

The sequence TTTTGGACTATCGTCAGACAGG gave a sensor-assay potency score (higher = more potent) of -1.31.

For the sequence ATTGGAAACACTTCTCTGGGTG, the sensor-assay potency score (higher = more potent) worked out at 0.184.

The sequence TTGCCAGGTCGTAGTACTCAGG returned a sensor-assay potency score (higher = more potent) of -1.35.

In the case of TTTGGTCAACAGGTCACCCTGG, the sensor-assay potency score (higher = more potent) was determined as 0.282.

TTCAGTTTTTGGACTATCGTCA yielded a sensor-assay potency score (higher = more potent) of 0.462.

TATACACAACCTGAGGTCCTCA gave a sensor-assay potency score (higher = more potent) of -0.844.

In turn, TTGGAAACACTTCTCTGGGTGG came in with a sensor-assay potency score (higher = more potent) of -0.134.

In the next test the target is GOLGA1. Described as above. The conditions noted are these: shRNA.
Regarding TATGGTCTTATTTTTCTCCAGA, the sensor-assay potency score (higher = more potent) was -0.384.

On to TTTACTTAGTTCCTGCTGCTGG, for which the sensor-assay potency score (higher = more potent) was determined as 0.484.

TTTATCTTCTGCAAGTTTCGGA displayed a sensor-assay potency score (higher = more potent) of 0.43.

Consider TTCGAAGAGCTCATTATCGGGT, for which the sensor-assay potency score (higher = more potent) worked out at 0.0609.

Regarding TTAAGTCTGATGACATCTGATT, the sensor-assay potency score (higher = more potent) was -1.11.

Sequence TTCTAATGCAATTTCAAGCTTC had a sensor-assay potency score (higher = more potent) of 0.23.

As to TATTTTACTTAGTTCCTGCTGC, the sensor-assay potency score (higher = more potent) came to 0.934.

Regarding TTATCTTCTGCAAGTTTCGGAC, the sensor-assay potency score (higher = more potent) is -0.221.

TATAGTAGTGAAGAACTTCAGC had a sensor-assay potency score (higher = more potent) of -0.313.
